The text below walks through data of PubChem BioAssay.

Experiment [1] can be described thus: reduced mouse 2C T cell binding to pMHC/ICAM-1 vesicles – MLPCN validation set, flow cytometry, LFA-1/ICAM-1 modulator project, pilot screen (AID 2523;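 active = response below a set limit, under 55% cells CD8-positive and vesicle-bound, and CD8 cells' 90th-percentile brightness under 279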;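 for vesicle binding response: mean PE anti-B7-1 fluorescence of CD8+ cells relative to row control; 100% = QL9-loaded vesicles with DMSO vehicle in the same plate row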). The settings on record: 2C mouse CD8+ T cells, at 7 µM, stronger effect = lower value; double positive events: measured here: CD8+/vesicle+ event percentage. A general note: A flow cytometer gives signals particle by particle.

The target in experiment [2] is Integrin beta-1 (Homo sapiens) + Integrin alpha-4 (Homo sapiens) (UniProt P13612+P05556). Kind of experiment: alpha4beta1 integrin LIBS antibody binding reduction – U937 cells, HUTS-21 mAb, flow cytometry, validation set, VLA-4 allosteric modulator project, pilot screen (AID 2674;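 active = inhibition above 50%, about 3 SD of the validation set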;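 note: antibody binding induced by the VLA-4 ligand LDV present at three times its Kd; 0% = LDV ligand with antibody and no compound and 100% = antibody without LDV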). The settings on record: HUTS-21 LIBS mAb binding, at 6.7 µM, stronger effect = higher value, binding induced by LDV ligand.

Experiment [3] in a line: calorie-restriction mimetic ROS inhibitors, yeast – validation compound set, pilot screen (AID 2706;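 active = superoxide response below 65% of plate, a cut near 3 SD across the whole screen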;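 note: yeast exposed to compound for one week at 30 degrees C before staining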;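 for superoxide response (% of plate): 100% = mean of all compound wells on the same plate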). The settings on record: S. cerevisiae aging, superoxide DHE fluorescence; at 10 µM, stronger effect = lower value.
The target of experiment [4] is Beta-adrenergic receptor kinase 1 (Homo sapiens) (UniProt P25098). The experiment can be described thus: GRK2 binders displacing RNA aptamer, biochemical, validation, human GRK2, bead flow cytometry (AID 488806;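 active = aptamer binding inhibition above 30%, about 3 SD of noise from non-fluorescent compounds; inactive = inhibition at or below 30%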). The following applies: bead-bound GRK2, FAM-aptamer displacement, at 10 µM, stronger effect = higher value.
Experiment [5] addresses Beta-2 adrenergic receptor (Homo sapiens) (UniProt P07550). Kind of experiment: agonist-induced loss of surface beta2AR – cell-based, FAP fluorogen, flow cytometry, validation set, pilot screen (AID 504459;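 active = percent response above 42, roughly 3 SD of non-fluorescent test compounds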;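 note: agonist-driven loss of surface beta2AR via internalization measured by FAP dye flow cytometry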). The following applies: Am2.2-beta2AR cells, at 10 µM, stronger effect = higher value.
The target in experiment [6] is AP-2 complex subunit beta (Homo sapiens) (UniProt P63010). Kind of experiment: beta-arrestin/AP2 interaction blockers – biochemical, validation set, GST-AP2 beads, flow cytometry, pilot screen (AID 504541;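 active = inhibition above 54%, about 3 SD of non-fluorescent compounds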;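 note: AP2 carries R879A mutation and is captured from E. coli lysate; bead-bound FITC arrestin peptide fluorescence measuring arrestin peptide binding to AP2; 0% = DMSO wells and 100% = excess unlabeled arrestin peptide control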). The settings on record: FITC arrestin peptide, at 10 µM, stronger effect = higher value, AP2 beta2 appendage fragment, R879A mutant.
Experiment [7] is described as follows: cytosolic pH regulators acting via V-ATPase – S. cerevisiae, pHLuorin, HTS validation (AID 504600; in the data active = response above about 15%;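 note: plate controls were DMSO for no effect and reference compound for full effect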). The following applies: V-ATPase proton transport, at 10 µM, stronger effect = higher value.
Experiment [8] has as its system anti-desmoglein-3 scFv antibody binding to human DSG3. Kind of experiment: blockers of pathogenic pemphigus antibody–desmoglein-3 binding – biochemical, validation compound set, bead-based, flow cytometry, pilot screen (AID 588368;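 active = binding below the plate cutoff, the plate median minus 3 SD, with a reading above zero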;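 note: signal is the median channel fluorescence of bead-bound GFP antibody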). The settings on record: Protein G beads, DSG3-Fc, scFv-GFP binding, at 10 µM, stronger effect = lower value.
A short description of experiment [9]: Nile Red efflux blockade in pump-expressing yeast – validation compound set, multiplex, phenotypic, pilot screen (AID 588506;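 active = efflux inhibition above 0.42, the validation set average plus 4 SD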;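 note: Nile Red retained in cells so higher fluorescence means more efflux inhibition; 0 = negative control wells and 1 = enniatin B 25 µM full block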). The settings on record: S. cerevisiae pump-expressing triplex, Nile Red efflux flow cytometry; at 10 µM; stronger effect = higher value; the pumps come from Candida albicans.
Experiment [10] deals with ATP-binding cassette sub-family B member 6 (Homo sapiens) (UniProt Q9NP58). The experiment can be described thus: blockers of ABCB6-driven porphyrin uptake – K562-ABCB6 cells, flow cytometry, validation set, pilot screen (AID 588550;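 active = inhibition above the screen-wide mean plus 3 SD, about 51%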;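 note: 0% = DMSO wells and 100% = benzethonium chloride 70 µM positive control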). The settings on record: K562-ABCB6 porphyrin accumulation, 1 h, at 10 µM, stronger effect = higher value.
The nature of experiment [11]: AML differentiation inducers, ER-HoxA9 marrow cells – cell-based, GFP/MAC1 double positive, flow cytometry, validation set, primary screen (AID 588685).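 Note: compound exposure lasts four days before antibody staining and flow analysis; 0% = DMSO wells and 100% = 5 µM fulvestrant positive control.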 The settings on record: stronger effect = higher value, normalized: vehicle 0, fulvestrant 100.

Calls of active or inactive are those of the source.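 Rule for the calls, unless noted: active = differentiation response of at least 50%, scaled between solvent and reference control, from cells with both markers; inactive = the rest.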

Broadly, the inhibition is the change of the read-out against control, counted positive when it falls.

Sequence of AP-2 complex subunit beta (Homo sapiens) (P63010 whole entry, looked up, the tested form may be a part, one chain of several): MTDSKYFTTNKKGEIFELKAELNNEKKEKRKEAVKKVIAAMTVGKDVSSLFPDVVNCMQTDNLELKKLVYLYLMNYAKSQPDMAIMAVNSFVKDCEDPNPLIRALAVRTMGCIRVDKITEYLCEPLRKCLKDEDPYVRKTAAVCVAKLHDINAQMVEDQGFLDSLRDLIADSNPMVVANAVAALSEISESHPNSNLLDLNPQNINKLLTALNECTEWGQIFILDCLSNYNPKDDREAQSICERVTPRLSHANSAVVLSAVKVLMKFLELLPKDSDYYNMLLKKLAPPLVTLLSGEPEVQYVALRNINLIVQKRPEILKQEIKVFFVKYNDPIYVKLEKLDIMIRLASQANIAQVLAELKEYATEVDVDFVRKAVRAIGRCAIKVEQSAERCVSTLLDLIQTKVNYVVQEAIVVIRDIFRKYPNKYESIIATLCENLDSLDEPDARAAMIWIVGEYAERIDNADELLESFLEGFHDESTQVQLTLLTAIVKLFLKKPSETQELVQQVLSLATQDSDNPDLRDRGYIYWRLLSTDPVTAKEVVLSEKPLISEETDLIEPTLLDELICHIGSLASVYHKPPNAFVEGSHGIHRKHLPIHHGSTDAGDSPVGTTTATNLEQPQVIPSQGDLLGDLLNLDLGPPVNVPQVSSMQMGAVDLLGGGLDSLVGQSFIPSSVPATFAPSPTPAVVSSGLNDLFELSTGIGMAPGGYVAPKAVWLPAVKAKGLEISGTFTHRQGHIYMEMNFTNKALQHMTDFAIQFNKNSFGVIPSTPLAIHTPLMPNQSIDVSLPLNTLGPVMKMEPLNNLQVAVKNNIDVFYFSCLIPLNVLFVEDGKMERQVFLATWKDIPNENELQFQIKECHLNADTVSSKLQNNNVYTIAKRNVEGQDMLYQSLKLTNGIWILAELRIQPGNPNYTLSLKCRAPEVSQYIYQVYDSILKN
Sequence of Beta-2 adrenergic receptor (Homo sapiens) (P07550 whole entry, looked up): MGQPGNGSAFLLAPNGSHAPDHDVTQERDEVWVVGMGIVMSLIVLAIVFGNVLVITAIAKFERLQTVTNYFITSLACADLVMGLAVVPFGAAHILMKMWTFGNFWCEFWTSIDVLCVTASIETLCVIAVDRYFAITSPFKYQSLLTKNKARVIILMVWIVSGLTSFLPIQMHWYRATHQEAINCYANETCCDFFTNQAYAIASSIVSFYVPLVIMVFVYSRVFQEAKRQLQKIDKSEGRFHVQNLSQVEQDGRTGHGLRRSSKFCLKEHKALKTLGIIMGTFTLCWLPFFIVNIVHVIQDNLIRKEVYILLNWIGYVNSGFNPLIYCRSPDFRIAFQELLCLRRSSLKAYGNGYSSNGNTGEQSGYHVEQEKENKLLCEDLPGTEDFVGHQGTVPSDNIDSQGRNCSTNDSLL
Sequence of Integrin beta-1 (Homo sapiens) + Integrin alpha-4 (Homo sapiens) (P05556 whole entry, looked up): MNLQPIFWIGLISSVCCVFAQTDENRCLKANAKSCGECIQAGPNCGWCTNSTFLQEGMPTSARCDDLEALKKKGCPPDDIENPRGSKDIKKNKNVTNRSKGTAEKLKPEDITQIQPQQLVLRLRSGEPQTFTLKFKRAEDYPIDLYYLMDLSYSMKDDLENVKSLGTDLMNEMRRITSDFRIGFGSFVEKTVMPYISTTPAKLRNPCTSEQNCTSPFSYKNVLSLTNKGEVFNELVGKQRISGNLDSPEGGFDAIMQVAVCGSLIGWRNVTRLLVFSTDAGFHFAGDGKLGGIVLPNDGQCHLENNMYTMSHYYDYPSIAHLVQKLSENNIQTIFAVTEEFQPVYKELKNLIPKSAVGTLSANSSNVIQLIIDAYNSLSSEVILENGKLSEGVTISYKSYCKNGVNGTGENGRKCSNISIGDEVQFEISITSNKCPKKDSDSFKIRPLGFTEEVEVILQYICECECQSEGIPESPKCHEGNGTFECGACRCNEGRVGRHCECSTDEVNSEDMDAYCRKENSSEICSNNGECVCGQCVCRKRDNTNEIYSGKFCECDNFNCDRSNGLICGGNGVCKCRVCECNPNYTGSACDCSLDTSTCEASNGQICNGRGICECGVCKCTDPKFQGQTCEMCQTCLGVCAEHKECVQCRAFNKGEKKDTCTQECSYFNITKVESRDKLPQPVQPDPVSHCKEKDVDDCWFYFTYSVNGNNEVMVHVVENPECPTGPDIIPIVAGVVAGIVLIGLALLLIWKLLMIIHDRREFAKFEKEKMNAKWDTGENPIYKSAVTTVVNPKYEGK
Sequence of Integrin beta-1 (Homo sapiens) + Integrin alpha-4 (Homo sapiens) (P13612 whole entry, looked up): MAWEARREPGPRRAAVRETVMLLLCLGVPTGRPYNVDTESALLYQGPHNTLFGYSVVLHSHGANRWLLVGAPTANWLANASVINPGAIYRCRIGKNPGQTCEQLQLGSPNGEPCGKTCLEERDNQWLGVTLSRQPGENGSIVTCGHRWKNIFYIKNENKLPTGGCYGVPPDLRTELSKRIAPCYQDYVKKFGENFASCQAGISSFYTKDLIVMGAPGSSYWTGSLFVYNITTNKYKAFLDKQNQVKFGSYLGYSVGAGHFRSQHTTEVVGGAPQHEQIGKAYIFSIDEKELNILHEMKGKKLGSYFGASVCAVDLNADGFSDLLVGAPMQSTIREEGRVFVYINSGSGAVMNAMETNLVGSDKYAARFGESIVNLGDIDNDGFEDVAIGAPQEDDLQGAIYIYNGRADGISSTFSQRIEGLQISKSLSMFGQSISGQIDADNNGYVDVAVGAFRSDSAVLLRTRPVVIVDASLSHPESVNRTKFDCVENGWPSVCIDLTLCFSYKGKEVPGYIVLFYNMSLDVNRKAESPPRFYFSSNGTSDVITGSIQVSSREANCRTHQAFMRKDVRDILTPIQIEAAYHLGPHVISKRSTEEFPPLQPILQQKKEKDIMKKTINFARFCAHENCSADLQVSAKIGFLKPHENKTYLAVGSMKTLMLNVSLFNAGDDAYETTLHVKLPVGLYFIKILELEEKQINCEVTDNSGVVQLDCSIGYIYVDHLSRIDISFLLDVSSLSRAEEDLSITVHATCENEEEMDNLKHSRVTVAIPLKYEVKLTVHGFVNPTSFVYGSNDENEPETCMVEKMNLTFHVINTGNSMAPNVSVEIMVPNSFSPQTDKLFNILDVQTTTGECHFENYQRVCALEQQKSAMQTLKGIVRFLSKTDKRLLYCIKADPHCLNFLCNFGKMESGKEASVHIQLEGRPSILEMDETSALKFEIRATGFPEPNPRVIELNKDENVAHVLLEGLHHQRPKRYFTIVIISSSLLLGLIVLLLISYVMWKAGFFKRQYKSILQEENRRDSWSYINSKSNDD
Sequence of Beta-adrenergic receptor kinase 1 (Homo sapiens) (P25098 whole entry, looked up): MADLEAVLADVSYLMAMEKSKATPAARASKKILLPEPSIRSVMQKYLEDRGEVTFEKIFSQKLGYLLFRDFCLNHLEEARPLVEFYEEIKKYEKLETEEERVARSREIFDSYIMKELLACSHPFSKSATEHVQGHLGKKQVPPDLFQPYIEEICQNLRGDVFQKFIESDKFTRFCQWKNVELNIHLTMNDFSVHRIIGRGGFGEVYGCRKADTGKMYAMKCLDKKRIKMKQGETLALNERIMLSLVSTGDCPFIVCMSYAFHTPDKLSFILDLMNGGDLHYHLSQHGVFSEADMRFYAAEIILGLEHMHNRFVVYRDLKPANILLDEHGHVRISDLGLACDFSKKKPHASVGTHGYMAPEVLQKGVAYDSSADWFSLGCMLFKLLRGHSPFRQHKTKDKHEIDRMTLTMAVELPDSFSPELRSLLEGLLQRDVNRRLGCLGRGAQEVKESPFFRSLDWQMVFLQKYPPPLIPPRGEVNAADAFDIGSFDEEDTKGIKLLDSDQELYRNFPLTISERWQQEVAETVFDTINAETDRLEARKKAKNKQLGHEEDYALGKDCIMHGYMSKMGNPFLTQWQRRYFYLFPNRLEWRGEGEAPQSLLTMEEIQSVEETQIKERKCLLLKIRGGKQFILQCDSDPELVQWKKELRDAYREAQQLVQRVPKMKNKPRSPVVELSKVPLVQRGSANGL
Sequence of ATP-binding cassette sub-family B member 6 (Homo sapiens) (Q9NP58 whole entry, looked up): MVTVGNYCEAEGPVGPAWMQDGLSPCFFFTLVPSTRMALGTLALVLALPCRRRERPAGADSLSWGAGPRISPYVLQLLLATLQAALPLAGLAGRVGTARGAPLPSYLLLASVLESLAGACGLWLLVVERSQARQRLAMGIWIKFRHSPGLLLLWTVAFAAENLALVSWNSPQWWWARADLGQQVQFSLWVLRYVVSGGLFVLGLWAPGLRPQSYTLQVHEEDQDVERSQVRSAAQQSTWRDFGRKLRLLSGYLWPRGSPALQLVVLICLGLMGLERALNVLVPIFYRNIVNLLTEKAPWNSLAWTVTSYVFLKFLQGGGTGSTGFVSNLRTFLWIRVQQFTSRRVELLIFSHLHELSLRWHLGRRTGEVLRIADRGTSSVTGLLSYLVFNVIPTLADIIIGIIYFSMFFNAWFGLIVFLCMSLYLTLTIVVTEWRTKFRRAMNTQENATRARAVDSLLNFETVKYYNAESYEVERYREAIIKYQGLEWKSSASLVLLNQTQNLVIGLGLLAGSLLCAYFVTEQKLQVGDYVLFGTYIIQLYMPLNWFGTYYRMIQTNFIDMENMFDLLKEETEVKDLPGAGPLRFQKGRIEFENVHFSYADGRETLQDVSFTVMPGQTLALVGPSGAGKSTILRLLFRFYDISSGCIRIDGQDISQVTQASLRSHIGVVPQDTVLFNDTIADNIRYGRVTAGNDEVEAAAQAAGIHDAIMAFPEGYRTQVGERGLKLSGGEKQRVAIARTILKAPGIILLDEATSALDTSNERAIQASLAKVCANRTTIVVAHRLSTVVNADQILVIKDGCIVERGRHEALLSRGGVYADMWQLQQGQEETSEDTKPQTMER

For `OCC1(CCOc2ccccc2)CCN(CCCn2cccn2)CC1`, the double positive events in experiment [1] was 62.6%. In experiment [1], the vesicle binding response was 287% (inactive). The inhibition in experiment [2] is 11.9% (inactive); in experiment [6], -9.04% (inactive); in experiment [10] it was 4% (inactive). In addition, the superoxide response (% of plate) in experiment [3] was 86.7% (inactive). In addition, the aptamer binding inhibition in experiment [4] is 0% (inactive). The response in experiment [5] was 22.2% (inactive); in [7] it was 3.24% (inactive). In addition, the binding (% of control) in experiment [8] is 101% (inactive). Also, the efflux inhibition (fraction of control) in experiment [9] was -0.39 (inactive). Also, the differentiation response in experiment [11] is 7.2% (inactive).

With `COc1ccc(CCN2CCC(Nc3nc4ccccc4n3Cc3ccc(F)cc3)CC2)cc1`, the double positive events in experiment [1] was 44.8%. Also, the vesicle binding response in [1] is 112% (inactive). The inhibition in experiment [2] was 16.3% (inactive); in experiment [6], 1.18% (inactive); in [10] it was -38% (inactive). Moreover, the superoxide response (% of plate) in experiment [3] is 93.2% (inactive). Further, the aptamer binding inhibition in experiment [4] was -15% (inactive). The results for the response in [5] and in experiment [7] were 34.8% (inactive) and 4.6% (inactive), respectively. Moreover, in experiment [8], the binding (% of control) is 138% (inactive). In addition, the efflux inhibition (fraction of control) in experiment [9] is 0.415 (inactive). Moreover, in experiment [11], the differentiation response was 10.1% (inactive).

Regarding `O=C(CCCC(=O)OCC1CCCO1)OCC1CCCO1` (centres undefined), in experiment [1], the double positive events was determined as 65.5%. Besides, the vesicle binding response in experiment [1] is 131% (inactive). Also, the inhibition was 4.52% (inactive) in [2], -6.03% (inactive) in [6] and 15% (inactive) in experiment [10]. Further, the superoxide response (% of plate) in experiment [3] was 93.2% (inactive). For the same compound, the aptamer binding inhibition in experiment [4] is -3% (inactive). Further, the response in experiment [5] was 2.91% (inactive); in experiment [7] it was 2.81% (inactive). The binding (% of control) in experiment [8] was 99.4% (inactive). Also, in [9], the efflux inhibition (fraction of control) is -0.02 (inactive). Moreover, the differentiation response in experiment [11] was 2.46% (inactive).

In turn, `COc1ccc(CCn2c(C)cc3c(c2=O)C(c2ccncc2)C(C#N)=C(N)O3)cc1OC` (centres undefined) gave a double positive events in experiment [1] of 59.3%. Also, the vesicle binding response in [1] was 179% (inactive). In addition, the inhibition in experiment [2] is -1.79% (inactive); in experiment [6] it was -6.51% (inactive); in experiment [10] it was 6% (inactive). For the same compound, the superoxide response (% of plate) in [3] is 102% (inactive). Besides, in experiment [4], the aptamer binding inhibition was 6% (inactive). The response in experiment [5] is 10.6% (inactive); in [7], 0.22% (inactive). Also, the binding (% of control) in experiment [8] was 101% (inactive). The efflux inhibition (fraction of control) in experiment [9] was -0.13 (inactive). The differentiation response in [11] is 12% (inactive).

Turning to `O=C(c1ccccc1F)c1cc2c(cc1[N+](=O)[O-])OCCO2`, in experiment [1], the double positive events came to 63%. In experiment [1], the vesicle binding response was 163% (inactive). Also, the values for the inhibition in experiment [2], in [6] and in [10] were 15% (inactive), -6.21% (inactive) and 7% (inactive), respectively. For the same compound, in experiment [3], the superoxide response (% of plate) is 107% (inactive). Also, the aptamer binding inhibition in experiment [4] is 3% (inactive). In addition, the response in [5] was 24.6% (inactive); in experiment [7], 1.51% (inactive). Further, the binding (% of control) in experiment [8] was 105% (inactive). For the same compound, in [9], the efflux inhibition (fraction of control) was -0.19 (inactive). Moreover, the differentiation response in [11] is -1.65% (inactive).

As for `CCCN1C[C@H](CSC)C[C@@H]2c3cccc4[nH]cc(c34)C[C@H]21`, the double positive events in [1] was 58.9%. For the same compound, in experiment [1], the vesicle binding response was 167% (inactive). Further, the inhibition in experiment [2] is -8.78% (inactive); in experiment [6], 1.85% (inactive); in experiment [10] it was -37% (inactive). Further, the superoxide response (% of plate) in [3] was 77.2% (inactive). For the same compound, in experiment [4], the aptamer binding inhibition is -1% (inactive). For the same compound, the response in [5] is -19.4% (inactive); in [7], 78.5% (active). For the same compound, the binding (% of control) in [8] is 105% (inactive). Moreover, in experiment [9], the efflux inhibition (fraction of control) was 0 (inactive). Further, in [11], the differentiation response was -10.9% (inactive).

The compound `C=C(CC)C(=O)c1ccc(OCC(=O)O)c(Cl)c1Cl` came in with a double positive events in experiment [1] of 52.1%. Besides, in [1], the vesicle binding response is 105% (inactive). Also, the inhibition in [2] is -4.21% (inactive); in experiment [6] it was -9.01% (inactive); in experiment [10], -92% (inactive). For the same compound, the superoxide response (% of plate) in [3] is 98.5% (inactive). The aptamer binding inhibition in [4] was 2% (inactive). For the same compound, the response in experiment [5] is 14.6% (inactive); in experiment [7] it was 1.56% (inactive). In experiment [8], the binding (% of control) was 108% (inactive). The efflux inhibition (fraction of control) in [9] was -0.38 (inactive). Besides, the differentiation response in experiment [11] is 1.64% (inactive).

`CN(C)CCOc1ccccc1Cc1ccccc1` registered a double positive events in experiment [1] of 69.2%. The vesicle binding response in [1] was 210% (inactive). Moreover, the inhibition was 23.6% (inactive) in [2], -8.22% (inactive) in experiment [6] and 14% (inactive) in [10]. Moreover, the superoxide response (% of plate) in experiment [3] was 85.8% (inactive). Further, in [4], the aptamer binding inhibition was 4% (inactive). In addition, the figures for the response in [5] and in experiment [7] were -20.2% (inactive) and -1.1% (inactive), respectively. In [8], the binding (% of control) is 104% (inactive). Moreover, the efflux inhibition (fraction of control) in experiment [9] is -0.13 (inactive). In addition, the differentiation response in experiment [11] is -1.05% (inactive).

Consider `OC(COCc1ccccc1)CN1CCN(Cc2ccc3c(c2)OCO3)CC1` (centres undefined), for which the double positive events in [1] was found to be 59.4%. Further, the vesicle binding response in experiment [1] was 189% (inactive). Moreover, the inhibition was 7.76% (inactive) in experiment [2], -4.35% (inactive) in experiment [6] and 4% (inactive) in experiment [10]. In [3], the superoxide response (% of plate) was 110% (inactive). In experiment [4], the aptamer binding inhibition is 2% (inactive). Besides, the response was 4.46% (inactive) in [5] and 4.61% (inactive) in experiment [7]. Besides, the binding (% of control) in [8] is 97.8% (inactive). Further, in experiment [9], the efflux inhibition (fraction of control) was -0.21 (inactive). In addition, the differentiation response in experiment [11] was 8.8% (inactive).

As to `CC(=O)CCc1oc2ccccc2c1-c1ccccc1`, the double positive events in experiment [1] was found to be 62.1%. Further, the vesicle binding response in [1] is 172% (inactive). Further, the inhibition in [2] was 0.59% (inactive); in experiment [6] it was -8% (inactive); in [10], 7% (inactive). Besides, the call in experiment [3] was inactive. In addition, the aptamer binding inhibition in experiment [4] was -3% (inactive). In addition, the response is -37.7% (inactive) in experiment [5] and -1.06% (inactive) in experiment [7]. Further, the binding (% of control) in experiment [8] was 108% (inactive). Moreover, in experiment [9], the efflux inhibition (fraction of control) is 0.12 (inactive). For the same compound, the differentiation response in [11] is -1.05% (inactive).

In turn, `O=c1oc2c(CN3CCN(CCO)CC3)c(O)ccc2cc1-c1ccccn1` registered a double positive events in [1] of 62.7%. For the same compound, the vesicle binding response in experiment [1] is 150% (inactive). In addition, the inhibition is -14.9% (inactive) in experiment [2], -9.17% (inactive) in [6] and 15% (inactive) in experiment [10]. For the same compound, in experiment [3], the superoxide response (% of plate) was 88.3% (inactive). Further, the aptamer binding inhibition in experiment [4] is -1% (inactive). In addition, the response in [5] is 59.8% (active); in [7], 5.97% (inactive). The binding (% of control) in experiment [8] is 109% (inactive). Also, in experiment [9], the efflux inhibition (fraction of control) was -0.06 (inactive). Moreover, in experiment [11], the differentiation response is 10.6% (inactive).

For the compound `COc1ccc(/C=C2\CCc3ccccc3C2=O)c(OC)c1OC`, the double positive events in experiment [1] amounted to 68.5%. In addition, the vesicle binding response in experiment [1] was 262% (inactive). The values for the inhibition in [2], in experiment [6] and in [10] were 2.3% (inactive), -2.94% (inactive) and 5% (inactive), respectively. In addition, in experiment [3], the superoxide response (% of plate) is 94.8% (inactive). In addition, in experiment [4], the aptamer binding inhibition was 3% (inactive). Besides, the response in experiment [5] was -0.85% (inactive); in [7], 5.35% (inactive). In [8], the binding (% of control) is 102% (inactive). Further, the efflux inhibition (fraction of control) in experiment [9] was 0.15 (inactive). For the same compound, the differentiation response in [11] was 31.2% (inactive).
